# Screens deposited in PubChem BioAssay by National Center for Advancing Translational Sciences (NCATS).
# This is a sample that favours compounds with a hit; in the whole collection about 11% have one here.
# SW480 rerep – inducers of DNA re-replication in SW480 colon cancer cells | AID 624297 | SW480 DNA re-replication, Hoechst DNA content imaging, 48 h | Potency, µM (top dose mostly 46.1 µM), for the others: at the highest dose re-replication activation, hits mostly activators | hit rate 1.8% among 340,000; further: potency means the concentration at half of the fitted maximal effect; % of control where 0% means no effect; nearly all actives have a fitted effect of over 55% in size
#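 Image-based DNA-content assay: after two days of treatment, nuclei were labelled with the DNA dye Hoechst and imaged, and hits were compounds raising the count of nuclei showing high fluorescence intensity.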
# Gal4-VP16 FLuc – Gal4-VP16 reporter inhibition counter-screen. Drosophila S2 Gal4-VP16 UAS-luciferase, luminescence, 20 h. Potency, µM (series often up to 53.6 µM), for the others: at the highest dose activity, negative = inhibition, actives largely listed as inhibitors. hit rate 3.5% among 310,000. AID 2546;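 further: Gal4-VP16 expression switched on by copper sulfate through the metallothionein promoter; potency means the concentration at half of the fitted maximal effect; on the % scale 0 is the no-effect control and ±100 the full control effect; nearly all actives have a fitted effect of over 50% in size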
# RORgamma inh – ROR gamma (mouse) transcription inhibition. P51450. Drosophila S2 Gal4-RORgamma UAS-luciferase reporter, 20 h. Potency, µM (highest dose often 53.6 µM), inactives show top-dose activity change, negative = inhibition, actives largely listed as inhibitors. hit rate 5.4% among 310,000. AID 2551; further: potency means the concentration at half of the fitted maximal effect; on the % scale 0 is the no-effect control and ±100 the full control effect; nearly all actives have a fitted effect of over 60% in size
# Target sequence (P51450 whole entry, looked up, the tested form may be a part): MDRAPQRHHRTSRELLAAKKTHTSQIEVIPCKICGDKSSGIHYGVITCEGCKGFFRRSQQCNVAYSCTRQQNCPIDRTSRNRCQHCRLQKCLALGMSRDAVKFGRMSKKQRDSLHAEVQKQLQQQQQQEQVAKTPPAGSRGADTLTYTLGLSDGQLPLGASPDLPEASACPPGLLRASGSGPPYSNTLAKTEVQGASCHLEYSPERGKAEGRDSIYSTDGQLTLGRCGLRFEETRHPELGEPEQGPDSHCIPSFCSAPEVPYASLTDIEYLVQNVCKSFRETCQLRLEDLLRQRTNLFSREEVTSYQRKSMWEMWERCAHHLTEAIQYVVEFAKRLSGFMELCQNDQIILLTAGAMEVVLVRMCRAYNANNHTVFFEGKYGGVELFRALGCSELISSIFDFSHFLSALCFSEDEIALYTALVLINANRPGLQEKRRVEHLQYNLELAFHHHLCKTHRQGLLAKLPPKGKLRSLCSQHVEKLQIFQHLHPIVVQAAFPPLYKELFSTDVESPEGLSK
#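 Compounds are pin-transferred onto Drosophila Schneider cells expressing a copper-inducible Gal4–ROR gamma transactivation domain fusion. After 1 hr, copper sulfate is added to 700 uM final; luciferase is read 20 hr later.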
# IL-1B inflam inh – blocks inflammasome-driven IL-1 beta release. THP-1 LPS/ATP IL-1B secretion, AlphaLISA, 16 h; hits give low values. activity change, % at 57.5 µM. hit rate 4.7% among 360,000; in the data active means activity change below about -50%; inconclusive means mostly about -30% to -49%; further: on the % scale 0 is the no-effect control and ±100 the full control effect
#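 Secreted IL-1B measured by AlphaLISA bead assay after 16 h compound exposure of THP-1 cells; compounds (final up to 57.5 uM) added 1 h before LPS (250 ng/mL) and ATP (1.25 mM) stimulation; lower signal means less secretion.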
# MCF10A rerep – induces DNA re-replication in MCF 10a normal breast cells | hit rate 2.9% among 350,000 | MCF 10A DNA re-replication, Hoechst nuclear intensity, 48 h | AID 624296 | Potency, µM (series often up to 46.1 µM), for inactives: top-dose activity, positive = re-replication, most hits filed as activators; further: potency means the concentration at half of the fitted maximal effect; % of control where 0% means no effect; nearly all actives have a fitted effect of over 50% in size
# * marks the source's active call; other numbers are inactive results; i = inactive; ? = inconclusive; . = no result given; ! = not active in a repeat; [ ] = remark or other dose. Unless noted, the call rests on the fitted dose curve; in most records, active means well fitted curve in the direction sought with a large enough effect; inconclusive means small, poorly fitted or top-dose-only effect, or another doubt; inactive means no such curve, though single readings can be large; an effect the other way counts as inactive or inconclusive.
SMILES,SW480 rerep,Gal4-VP16 FLuc,RORgamma inh,IL-1B inflam inh,MCF10A rerep
CS(=O)(=O)Nc1cccc(-c2ccc3ncnc(N4CCOCC4)c3c2)c1,.,1%,?,.,.
C/C(=N\NC(=O)CCc1ccccc1)C1C(=O)c2ccccc2C1=O,?,2µM*,0.56µM*,40,18%
CCN1C(=O)c2cccc3c(S(=O)(=O)Nc4ccc(OC)cc4OC)ccc1c23,-1%,18µM*,?,21,13%
CC(=O)C(=Cc1cccc(C#N)c1)C(=O)c1ccccc1,.,.,.,-118*,.
CC(C)Oc1ccccc1C1CC(=O)Nc2cc3c(cc21)OCCO3 (configuration not stated),1.6µM*,?,1%,-5,?
CCOC(=O)CNC(=O)CSc1nnc(Cn2c(=O)sc3ccccc32)n1-c1ccccc1C,1%,-2%,37%,-94*,-23%
COc1ccc(C(=O)C=Cc2ccc3c(c2)OCO3)cc1OC,.,.,.,-23,.
Cc1ccccc1NC(=O)C1CCCN1S(=O)(=O)c1ccccc1C(F)(F)F (configuration not stated),11%,.,.,7,-3%
CC(=O)C1=C(C)OC(N)=C(C#N)C1c1ccncc1 (configuration not stated),5%,18µM*,?,?,6%
Cc1ccc(C2=N/C(=C\c3ccc(F)cc3)C(=O)N2)cc1,15µM*,.,.,1,?
CC(=O)Nc1nc(NC(=O)/C=C/c2ccccc2)n(-c2ccccc2)n1,17%,0.89µM*,0.28µM*,37,10%
CC(C)c1ccc(NC(=O)Nc2nc(C(N)C(C)C)cs2)cc1 (configuration not stated),.,.,.,-63*,.
Cc1nc2cc(NCc3nc4ccccc4n3Cc3ccccc3)ccc2n1C,-4%,-24%,-67%,-83*,?
CC(C)Oc1cccc(C(=O)NC(=S)Nc2ccc(Cl)c(C(=O)O)c2)c1,-2%,?,-24%,33,3%
COc1ccc(O[C@H]2C=C[C@@H](c3ccccc3)O[C@H]2COC(=O)CC/C(C)=N\O[C@@H](C)CN2CCCc3nc(C)c(C)cc32)cc1,.,3%[10 µM],-11%[10 µM],.,.
CCCCCCSc1cccc(-c2nc3cc(C)ccn3c2NCc2ccccc2)c1,-6%,.,.,-84*!,?
COc1ccc(NS(=O)(=O)c2cc(OC)ccc2OC)cc1,-6%,.,.,21,1%
CC(C)C[C@@H](CN1CCCC1CN1C(=S)NC[C@@H]1Cc1ccccc1)N1C[C@H](Cc2ccc(O)cc2)N(CCc2ccccc2)C1=S (some centres not stated),.,.,.,9,.
CCOc1cc(/C=C2\C(=O)ON=C2c2ccccc2)ccc1OC,?,-20%,10%,-94*,?
Cc1ccc(-c2csc3ncnc(SCC(N)=O)c23)cc1,-8%,-21%[10 µM],1.6µM*,?,0%
O=C1Nc2ccc(Br)cc2C12NNc1ccccc1O2 (configuration not stated),3%,?,11µM*,-5,23µM*
Cc1n[nH]c(=O)[nH]c1=O,.,4%[17 µM],4%[16.9 µM],.,.
Oc1ccc(C2=NNC(c3ccc(O)cc3)=NN2)cc1,-8%,-1%,-18%,6,-7%
N#CC1(NC(=O)CSc2nnc(-c3ccccc3F)n2N)CCCCC1,-92%,.,.,-8,-8%
Cn1cccc1/C=C1\SC(=Nc2ccccc2)NC1=O,?,2%,-13%,140,?
SMILES,SW480 rerep,Gal4-VP16 FLuc,RORgamma inh,IL-1B inflam inh,MCF10A rerep
COc1cc(OC)cc(C(=O)NC(=S)NNC(=O)[C@H]2C[C@@H]2c2ccccc2)c1,3%,?,14µM*,43,5%
O=C1C(=Cc2ccc(F)cc2)CCc2ccccc21,.,.,.,-13,.
Cc1noc(C)c1-c1ccc2ncnc(NCc3cccs3)c2c1,.,-8%,-19%,.,.
Cn1c(NC(=O)c2cccnc2)nc2ccccc21,-2%,-4%,?,?,1%
C/C=C1\COC(C(=O)NCc2ccncc2)(C(F)(F)F)C=C1C=C1CCCCC1 (configuration not stated),?,?,16µM*,95,?
COc1ccccc1-n1c2nc3ccccc3nc2c2c(=O)n(-c3cc(C)cc(C)c3)cnc21,?,-12%,49%,-95*,23µM*
Cc1ccc(Cl)cc1NC(=O)CON=C(N)c1ccccc1,-608%,.,.,7,24%
COc1cccc(C(CNc2ccc(S(=O)(=O)N3CCN(C)CC3)cc2[N+](=O)[O-])N(C)C)c1 (configuration not stated),-1%,.,.,-16,15%
Cc1c(N=C2N=C(NC(=O)Nc3ccc(Cl)cc3)c3ccccc32)c(=O)n(-c2ccccc2)n1C,7%,-8%,9%,-1,16µM*
Cc1nc2c(-c3ccccc3)c(C)nn2c(C)c1CCC(=O)NCc1ccco1,-2%,-7%,-40%,-9,0%
CCCS(=O)(=O)c1nc(S(=O)(=O)c2ccc(C)cc2)c(N2CCCC2)s1,-7%,-1%,-15%,-11,-5%
CCCCN1C(=O)CC2CCOC21C (configuration not stated),.,.,.,4,.
Cc1cc(C)nc(N/N=C/C=C/c2ccccc2)n1,?,7.9µM*,1.3µM*,0,-4%
O=C(NC(=S)N(CCO)Cc1ccccc1)c1cc(Br)ccc1Cl,-496%[1.84 µM],1.8µM*,0.79µM*,-12,-4%
CCOC(=O)c1c(NC(=O)CN2CCCc3ccccc32)sc(C)c1C,-5%,?,?,14,?
COC1=C/C(=C/c2c(N)n3nc(-c4ccc(C)cc4)sc3nc2=O)C=CC1=O,12%,-18%,?,45,?
Nc1ccccc1Oc1ccccc1,.,-11%,-2%,.,.
COc1ccc(N=C(C)C2C(=O)c3ccccc3C2=O)cc1,.,.,.,-7,.
O=C(O)CCCCCCCCc1cn(Cc2ccc(C(=O)c3ccccc3)cc2)nn1,5.8µM*,0%,-3%,74,?
Nc1[nH]nc2nc(N3CCCC3)nc(-c3ccccc3)c12,-3%,-10%,?,-4,9%
CC(NC(=O)CNC(=O)c1cccs1)c1cccc(C(F)(F)F)c1 (configuration not stated),28%,.,.,-14,9%
COCCn1c(=S)[nH]c2cc(C(=O)N3CCN(c4cccc(Cl)c4)CC3)ccc2c1=O,?,?,11µM*,-16,?
CCOC(=O)c1c(NC(=O)COc2ccccc2C#N)sc2c1CC(C)(C)NC2(C)C,18µM*,?,?,2,?
